# Results filed as inconclusive are left out. Calls of active or inactive are those of the source. How the source made its calls: active means hit-call score of the fitted dose curve at least 0.9, where 1 is the maximum; inconclusive means response in the unintended direction; inactive means score below 0.9.
# What was measured:
# [1] = biological target: Glycogen synthase kinase-3 beta (Homo sapiens) (UniProt P49841); assay: NVS_ENZ_hGSK3b: NovaScreen (NVS) Enzymatic Assay for human Glycogen Synthase Kinase-3 beta (GSK3b) (AID 2283165)
# Glycogen synthase kinase-3 beta (Homo sapiens), sequence (P49841 whole entry, looked up): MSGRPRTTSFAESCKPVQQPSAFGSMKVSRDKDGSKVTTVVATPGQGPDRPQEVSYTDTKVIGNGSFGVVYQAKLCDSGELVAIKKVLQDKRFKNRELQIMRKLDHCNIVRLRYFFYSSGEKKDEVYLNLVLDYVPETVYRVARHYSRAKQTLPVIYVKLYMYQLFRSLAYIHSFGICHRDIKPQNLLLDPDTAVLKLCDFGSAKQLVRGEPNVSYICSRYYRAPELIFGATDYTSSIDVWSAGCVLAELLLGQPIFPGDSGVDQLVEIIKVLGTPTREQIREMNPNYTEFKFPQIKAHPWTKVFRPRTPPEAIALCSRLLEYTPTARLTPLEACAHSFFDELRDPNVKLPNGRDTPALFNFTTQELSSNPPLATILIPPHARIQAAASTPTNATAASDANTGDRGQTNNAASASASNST
# How it was run: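 Recombinant enzyme with specific fluorescent substrate, 1 h, product separated by electrophoretic mobility shift. Primary duplicate screen at 25 uM; actives (e.g. 30% inhibition) followed in singleton concentration-response to 50 uM. Signal loss fitted versus DMSO.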
# [2] = biological target: human Esterase Plasma (ES), BCHE (gene 590) (UniProt P06276); assay: NVS_ENZ_hES: NovaScreen (NVS) Enzymatic Assay for human Esterase Plasma (ES) (AID 2283157)
# human Esterase Plasma (ES), BCHE (gene 590), sequence (P06276 whole entry, looked up): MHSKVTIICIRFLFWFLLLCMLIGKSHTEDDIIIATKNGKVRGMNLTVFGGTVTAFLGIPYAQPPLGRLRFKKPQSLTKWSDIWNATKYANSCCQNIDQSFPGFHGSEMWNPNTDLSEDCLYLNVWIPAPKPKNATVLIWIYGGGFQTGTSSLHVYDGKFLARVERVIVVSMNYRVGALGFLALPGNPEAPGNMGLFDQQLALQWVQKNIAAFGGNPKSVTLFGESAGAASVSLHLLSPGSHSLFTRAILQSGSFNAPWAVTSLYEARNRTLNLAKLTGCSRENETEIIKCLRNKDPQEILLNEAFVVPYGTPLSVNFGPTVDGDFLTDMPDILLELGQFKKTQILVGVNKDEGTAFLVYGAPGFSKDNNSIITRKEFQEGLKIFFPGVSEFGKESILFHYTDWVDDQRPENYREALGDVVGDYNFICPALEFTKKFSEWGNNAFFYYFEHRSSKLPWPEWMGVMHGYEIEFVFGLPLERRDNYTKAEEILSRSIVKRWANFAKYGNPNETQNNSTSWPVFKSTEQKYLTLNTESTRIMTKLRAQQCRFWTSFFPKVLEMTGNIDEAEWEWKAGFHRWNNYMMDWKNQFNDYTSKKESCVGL
# How it was run: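 Esterase from human plasma, cell-free, colorimetric absorbance read 0.25 h after dosing. Screened at 25 uM in duplicate, with threshold-passing chemicals run in concentration-response up to 50 uM; loss of signal fitted versus DMSO.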
# [3] = biological target: human Elastase, ELANE (gene 1991) (UniProt P08246); assay: NVS_ENZ_hElastase: NovaScreen (NVS) Enzymatic Assay for human Elastase (AID 2283153)
# human Elastase, ELANE (gene 1991), sequence (P08246 whole entry, looked up): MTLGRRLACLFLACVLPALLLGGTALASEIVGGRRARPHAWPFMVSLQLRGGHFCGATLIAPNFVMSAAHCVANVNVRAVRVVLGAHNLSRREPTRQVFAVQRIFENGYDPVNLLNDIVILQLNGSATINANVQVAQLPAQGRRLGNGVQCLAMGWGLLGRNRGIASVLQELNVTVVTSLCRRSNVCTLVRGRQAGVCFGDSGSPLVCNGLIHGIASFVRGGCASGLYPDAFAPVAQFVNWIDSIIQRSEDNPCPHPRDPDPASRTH
# How it was run: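 Cell-free elastase from human neutrophils, 1.5 h after dosing, activity read by absorbance. Primary screen in duplicate at 25 uM; hits (e.g., 30% inhibition) rerun in singleton concentration-response up to 50 uM, fitted versus DMSO.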
# [4] = biological target: human Ephrin type-A Receptor 2 (EphA2), EPHA2 (gene 1969) (UniProt P29317); assay: NVS_ENZ_hEphA2: NovaScreen (NVS) Enzymatic Assay for human Ephrin type-A Receptor 2 (EphA2) (AID 2283155)
# human Ephrin type-A Receptor 2 (EphA2), EPHA2 (gene 1969), sequence (P29317 whole entry, looked up): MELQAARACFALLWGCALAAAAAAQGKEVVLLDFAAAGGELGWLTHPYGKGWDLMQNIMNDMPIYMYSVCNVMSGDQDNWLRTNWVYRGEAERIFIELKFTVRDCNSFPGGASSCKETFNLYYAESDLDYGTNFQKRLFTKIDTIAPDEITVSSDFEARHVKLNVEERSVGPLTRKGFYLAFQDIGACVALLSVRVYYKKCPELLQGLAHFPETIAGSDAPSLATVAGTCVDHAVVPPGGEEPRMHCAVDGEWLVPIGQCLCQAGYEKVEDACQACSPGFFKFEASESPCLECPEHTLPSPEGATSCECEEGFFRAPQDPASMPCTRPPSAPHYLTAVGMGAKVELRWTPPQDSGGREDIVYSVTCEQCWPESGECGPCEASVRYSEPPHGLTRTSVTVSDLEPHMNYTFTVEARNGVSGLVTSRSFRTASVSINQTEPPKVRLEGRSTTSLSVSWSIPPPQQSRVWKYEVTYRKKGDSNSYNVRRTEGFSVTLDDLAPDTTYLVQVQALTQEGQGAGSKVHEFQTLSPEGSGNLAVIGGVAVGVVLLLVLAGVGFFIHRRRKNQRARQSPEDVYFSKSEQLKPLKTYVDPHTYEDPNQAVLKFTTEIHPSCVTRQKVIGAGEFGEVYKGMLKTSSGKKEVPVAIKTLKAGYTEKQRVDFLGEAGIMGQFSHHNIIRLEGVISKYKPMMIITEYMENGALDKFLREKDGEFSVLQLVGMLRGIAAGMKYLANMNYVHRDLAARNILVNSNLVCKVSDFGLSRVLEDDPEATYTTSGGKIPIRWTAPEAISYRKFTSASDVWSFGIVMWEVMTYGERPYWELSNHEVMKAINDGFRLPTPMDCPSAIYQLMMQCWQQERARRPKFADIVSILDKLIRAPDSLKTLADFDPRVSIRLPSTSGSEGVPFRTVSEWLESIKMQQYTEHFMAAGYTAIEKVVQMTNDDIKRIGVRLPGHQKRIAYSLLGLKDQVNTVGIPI
# How it was run: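 Cell-free recombinant EphA2 kinase with specific substrate, 1 h, fluorescence with electrophoretic mobility-shift separation of substrate and product. Primary screen at 25 uM in duplicate; hits retested in singleton concentration-response up to 50 uM, referenced to DMSO.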
# [5] = biological target: human FYN Proto-Oncogene, Src family Tyrosine Kinase (Fyn), FYN (gene 2534) (UniProt P06241); assay: NVS_ENZ_hFyn: NovaScreen (NVS) Enzymatic Assay for human FYN Proto-Oncogene, Src family Tyrosine Kinase (Fyn) (AID 2283161)
# human FYN Proto-Oncogene, Src family Tyrosine Kinase (Fyn), FYN (gene 2534), sequence (P06241 whole entry, looked up): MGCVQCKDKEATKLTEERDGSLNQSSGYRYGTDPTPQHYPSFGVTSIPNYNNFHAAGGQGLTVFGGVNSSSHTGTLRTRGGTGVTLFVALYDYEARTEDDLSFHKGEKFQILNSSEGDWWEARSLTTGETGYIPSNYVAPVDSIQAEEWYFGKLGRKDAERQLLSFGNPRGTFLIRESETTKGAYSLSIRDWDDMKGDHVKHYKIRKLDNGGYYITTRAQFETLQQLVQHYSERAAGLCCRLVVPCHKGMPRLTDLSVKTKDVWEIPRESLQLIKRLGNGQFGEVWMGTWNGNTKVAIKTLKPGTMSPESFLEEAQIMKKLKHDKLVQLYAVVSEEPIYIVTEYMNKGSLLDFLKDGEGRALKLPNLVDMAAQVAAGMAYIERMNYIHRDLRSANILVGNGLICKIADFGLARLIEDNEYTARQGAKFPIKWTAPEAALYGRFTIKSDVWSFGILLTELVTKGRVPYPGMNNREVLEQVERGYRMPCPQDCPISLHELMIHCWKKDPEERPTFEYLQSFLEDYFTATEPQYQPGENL
# How it was run: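 Recombinant enzyme with fluorescent substrate, product separated by electrophoretic mobility shift; read 1 h after dosing. Duplicate 25 uM single-point screen, actives retested in concentration series; loss of signal vs DMSO.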
# [6] = biological target: human Dual Specificity Protein Phosphatase 3 (DUSP3), DUSP3 (gene 1845) (UniProt P51452); assay: NVS_ENZ_hDUSP3: NovaScreen (NVS) Enzymatic Assay for human Dual Specificity Protein Phosphatase 3 (DUSP3) (AID 2283152);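 further: phosphatase activity of recombinant human DUSP3 on a fluorogenic substrate without cells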
# human Dual Specificity Protein Phosphatase 3 (DUSP3), DUSP3 (gene 1845), sequence (P51452 whole entry, looked up): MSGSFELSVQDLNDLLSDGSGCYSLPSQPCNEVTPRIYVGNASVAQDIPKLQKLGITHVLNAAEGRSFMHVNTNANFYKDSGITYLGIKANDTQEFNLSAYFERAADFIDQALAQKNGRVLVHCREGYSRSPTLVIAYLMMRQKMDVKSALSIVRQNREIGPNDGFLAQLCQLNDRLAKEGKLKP
# How it was run: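 Cell-free assay with recombinant human DUSP3 and fluorogenic substrate, read by fluorescence intensity. Primary screen ran duplicate at 25 uM; actives followed up in concentration series; loss of signal versus DMSO scored.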
# [7] = biological target: Histone deacetylase 3 (Homo sapiens) (UniProt O15379); assay: NVS_ENZ_hHDAC3: NovaScreen (NVS) Enzymatic Assay for human Histone Deacetylase 3 (HDAC3) (AID 2283163)
# How it was run: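 Recombinant human HDAC3 with fluorescent substrate, 1 h after dosing; product separated from substrate by electrophoretic mobility shift and read by fluorescence. Primary screen at 25 uM in duplicate; actives (e.g. ≥30% inhibition) retested in concentration-response up to 50 uM.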
# [8] = biological target: human Epidermal Growth Factor Receptor (EGFR), EGFR (gene 1956) (UniProt P00533); assay: NVS_ENZ_hEGFR: NovaScreen (NVS) Enzymatic Assay for human Epidermal Growth Factor Receptor (EGFR) (AID 2283151)
# How it was run: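 Cell-free kinase assay, fluorescence plus electrophoretic mobility shift separating substrate and product, read 1 hour after dosing; loss of signal vs DMSO. Duplicate screen at 25 uM, then concentration-response to 50 uM.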
# [9] = biological target: human Ephrin type-A Receptor 1 (EphA1), EPHA1 (gene 2041) (UniProt P21709); assay: NVS_ENZ_hEphA1: NovaScreen (NVS) Enzymatic Assay for human Ephrin type-A Receptor 1 (EphA1) (AID 2283158);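 further: activity is signal loss versus DMSO meaning EphA1 kinase inhibition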
# human Ephrin type-A Receptor 1 (EphA1), EPHA1 (gene 2041), sequence (P21709 whole entry, looked up): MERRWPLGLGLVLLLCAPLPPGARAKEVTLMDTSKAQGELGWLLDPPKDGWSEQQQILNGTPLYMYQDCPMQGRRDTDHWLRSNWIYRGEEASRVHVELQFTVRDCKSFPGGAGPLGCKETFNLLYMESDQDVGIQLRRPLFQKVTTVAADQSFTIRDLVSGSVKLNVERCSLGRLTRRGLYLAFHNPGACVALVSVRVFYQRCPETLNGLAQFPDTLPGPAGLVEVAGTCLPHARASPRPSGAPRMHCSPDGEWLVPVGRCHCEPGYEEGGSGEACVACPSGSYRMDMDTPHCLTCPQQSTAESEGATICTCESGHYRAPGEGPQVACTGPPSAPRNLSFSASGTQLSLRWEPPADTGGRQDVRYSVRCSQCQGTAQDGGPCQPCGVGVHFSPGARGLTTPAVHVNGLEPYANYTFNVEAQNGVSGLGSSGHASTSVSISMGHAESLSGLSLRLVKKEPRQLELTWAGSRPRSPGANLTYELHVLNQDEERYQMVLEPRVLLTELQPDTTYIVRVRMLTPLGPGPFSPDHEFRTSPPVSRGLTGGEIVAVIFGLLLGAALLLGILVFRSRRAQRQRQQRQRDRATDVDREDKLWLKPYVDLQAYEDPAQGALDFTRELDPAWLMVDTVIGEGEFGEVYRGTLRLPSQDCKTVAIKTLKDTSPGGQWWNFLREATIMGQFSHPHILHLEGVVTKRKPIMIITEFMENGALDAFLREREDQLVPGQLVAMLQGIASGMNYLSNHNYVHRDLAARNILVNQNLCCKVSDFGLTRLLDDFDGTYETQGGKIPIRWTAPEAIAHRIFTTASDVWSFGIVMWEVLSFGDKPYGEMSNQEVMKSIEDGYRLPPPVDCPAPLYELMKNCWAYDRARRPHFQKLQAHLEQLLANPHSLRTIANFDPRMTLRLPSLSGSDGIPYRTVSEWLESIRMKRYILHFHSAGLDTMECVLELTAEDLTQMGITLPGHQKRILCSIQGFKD
# How it was run: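 Biochemical kinase assay run cell-free; 1 h incubation; readout is fluorescence with mobility-shift separation of product. Concentration-response up to 50 uM for actives from a 25 uM screen.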
# [10] = biological target: human Fibroblast Growth Factor Receptor 1 (FGFR1), FGFR1 (gene 2260) (UniProt P11362); assay: NVS_ENZ_hFGFR1: NovaScreen (NVS) Enzymatic Assay for human Fibroblast Growth Factor Receptor 1 (FGFR1) (AID 2283159)
# human Fibroblast Growth Factor Receptor 1 (FGFR1), FGFR1 (gene 2260), sequence (P11362 whole entry, looked up): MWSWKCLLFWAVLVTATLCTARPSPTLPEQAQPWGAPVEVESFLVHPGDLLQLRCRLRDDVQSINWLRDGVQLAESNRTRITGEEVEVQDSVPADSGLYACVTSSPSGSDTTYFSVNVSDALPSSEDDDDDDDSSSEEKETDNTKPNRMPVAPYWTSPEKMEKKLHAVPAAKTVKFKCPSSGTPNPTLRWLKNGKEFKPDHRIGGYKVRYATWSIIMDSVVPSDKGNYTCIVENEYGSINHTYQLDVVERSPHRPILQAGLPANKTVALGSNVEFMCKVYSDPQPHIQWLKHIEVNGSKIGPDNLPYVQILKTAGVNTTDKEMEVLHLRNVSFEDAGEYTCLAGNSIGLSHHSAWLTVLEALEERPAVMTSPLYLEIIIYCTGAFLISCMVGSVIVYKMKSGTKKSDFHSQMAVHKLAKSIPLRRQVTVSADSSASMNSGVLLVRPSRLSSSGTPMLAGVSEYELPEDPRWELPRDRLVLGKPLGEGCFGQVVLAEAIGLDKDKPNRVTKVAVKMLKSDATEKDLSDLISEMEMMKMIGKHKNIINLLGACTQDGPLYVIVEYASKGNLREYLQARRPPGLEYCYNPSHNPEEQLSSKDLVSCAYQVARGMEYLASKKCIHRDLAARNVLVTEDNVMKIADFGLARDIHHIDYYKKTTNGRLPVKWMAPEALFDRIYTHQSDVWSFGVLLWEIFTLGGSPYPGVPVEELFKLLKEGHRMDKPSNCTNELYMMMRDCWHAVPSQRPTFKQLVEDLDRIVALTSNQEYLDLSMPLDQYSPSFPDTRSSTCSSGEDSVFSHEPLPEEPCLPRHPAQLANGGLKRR
# How it was run: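 Cell-free recombinant kinase with fluorescent substrate, product separated by electrophoretic mobility shift; read 1 hour after dosing, loss of signal relative to DMSO. Initial screen in duplicate at 25 uM, actives followed in concentration series.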
smiles,measurement,setting,value
CC(O)CCO (stereo not given),outcome,[1],inactive
O=[N+]([O-])C(Br)(CO)CO,AC50,[2],32.1 µM (active)
same,outcome,[1],inactive
O=C(Nc1ccccc1)c1ccccc1I,outcome,[2],inactive
CCCCCCCCCCCCCN1CC(C)OC(C)C1 (stereo not given),outcome,[3],inactive
same,outcome,[4],inactive
same,outcome,[2],inactive
same,outcome,[5],inactive
[Cl-].[Cl-].[Hg+2],AC50,[2],20.9 µM (active)
CCOC(=O)[C@]1(c2ccccc2)Oc2ccccc2[C@@H]1N,AC50,[2],16.7 µM (active)
same,outcome,[1],inactive
COP(=S)(OC)SCN1C(=O)c2ccccc2C1=O,outcome,[6],inactive
Cn1cc(-c2ccccc2)c(=O)c(-c2cccc(C(F)(F)F)c2)c1,outcome,[7],inactive
CCCCC(CC)COC(=O)c1ccc(C(=O)OCC(CC)CCCC)c(C(=O)OCC(CC)CCCC)c1 (stereo not given),outcome,[8],inactive
same,outcome,[9],inactive
same,outcome,[10],inactive
CCOc1cccc(C2(N3CCN(c4ccccc4)CC3)CCC(C)CC2)c1 (stereo not given),outcome,[2],inactive
OCCCBr,outcome,[9],inactive
O=C(N[C@H](c1ccccc1)[C@@H]1CN2CCC1CC2)c1c(Cl)ccc(C(F)(F)F)c1Cl,AC50,[2],19.8 µM (active)
C1=Cc2cccc3cccc1c23,outcome,[6],inactive
same,outcome,[2],inactive
Cc1ccc([N+](=O)[O-])cc1,outcome,[1],inactive
CCCCCCCCn1sccc1=O,AC50,[6],26 µM (active)
same,outcome,[9],inactive
Clc1ccccc1Cl,outcome,[1],inactive
CCN(CC)CCO,outcome,[1],inactive
OCCCl,outcome,[1],inactive
CN(C)c1ccccc1,outcome,[1],inactive
CN(C)C(=O)Nc1ccc(Cl)cc1,outcome,[4],inactive
same,outcome,[2],inactive
CNC(=O)Oc1cccc2c1OC(C)(C)C2,AC50,[2],27.3 µM (active)
same,outcome,[5],inactive
Oc1ccccc1Cl,outcome,[4],inactive
same,outcome,[10],inactive
Nc1ccc(Cc2ccc(N)cc2)cc1,outcome,[1],inactive

# Reference: PubChem BioAssay (EPA / NIEHS)
